The text below walks through data of PubChem BioAssay (Tox21).

Where “and” joins values, the source holds several entries; their conditions need not be identical. Equal values may be shown once. Records with an inconclusive call do not appear. Some structures have more than one record in an assay (separate samples or runs), and their calls can disagree. Calls of active or inactive are those of the source. Calls come from the whole dose curve; as a rule, active = well fitted curve in the direction sought with a large enough effect in the repeat runs; inconclusive = weak or mixed curves; inactive = no such curve, though single readings can be large; an effect the other way counts as inactive or inconclusive.

The nature of assay [1]: qHTS RealTime-Glo MT Cell Viability Assay in HEK293 cells - 16 hour (AID 1224872). Note: nearly all actives have a fitted effect of over 50% in size. Note: potency is the fitted concentration of half-maximal effect. In outline:
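HEK293 cells seeded with NanoLuc/prosubstrate reagent, rested 5 h at 37 C, then dosed and kept at 37 C up to 40 h. Nonlytic real-time luminescence from viable cells read at 0, 8, 16, 24, 32 and 40 h.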
On the technique in general: In qHTS, concentration-response curves come from the screen itself.

Assay [2] is described as follows: qHTS RealTime-Glo MT Cell Viability Assay in HepG2 cells - 8 hour (AID 1224873). Note: nearly all actives have a fitted effect of over 55% in size. In outline:
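HepG2 cells mixed with RealTime-Glo MT reagents (NanoLuc plus cell-permeant prosubstrate) were seeded at 600 cells/well, incubated 5 h at 37 C/5% CO2, then pinned with compounds in DMSO; nonlytic luminescence tracked viability during 40 h treatment.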

Assay [3] in a line: qHTS RealTime-Glo MT Cell Viability Assay in HEK293 cells - 40 hour (AID 1224874). Note: nearly all actives have a fitted effect of over 50% in size. Note: potency is the fitted concentration of half-maximal effect. The note with it: RealTime-Glo luminescence; max response: stronger effect = lower value. In outline:
(§1)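 HEK293 + NanoLuc + prosubstrate, 600 cells/well; 5 h, 37 C/5% CO2; compound 23 nL in DMSO by pintool; 37 C; luminescence read at 0, 8, 16, 24, 32 and 40 h time points.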

Assay [4] in a line: A CellTox Green Cytotoxicity Assay to monitor cytotoxicity in HepG2 cells - 16 hour (AID 1224876). Note: nearly all actives have a fitted effect of over 45% in size. Note: potency is the fitted concentration of half-maximal effect. In outline:
(§2)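 Measurements at 0, 8, 16, 24, 32 and 40 h of treatment captured CellTox Green fluorescence in HepG2 cells that had been co-plated with reagent and preincubated 5 h at 37 C/5% CO2.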

Assay [5] is described as follows: qHTS RealTime-Glo MT Cell Viability Assay in HepG2 cells - 32 hour (AID 1224877). Note: nearly all actives have a fitted effect of over 55% in size. Note: potency is the fitted concentration of half-maximal effect. In outline: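 HepG2 cells (600/well) were dispensed with RealTime-Glo reagents, incubated 5 h at 37 °C, then treated with compounds in DMSO for up to 40 h. Nonlytic NanoLuc luminescence reflecting viable cells was read at each stated time point.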
Assay [6] in a line: A CellTox Green Cytotoxicity Assay to monitor cytotoxicity in HepG2 cells - 24 hour (AID 1224878). Note: nearly all actives have a fitted effect of over 45% in size. Note: potency is the fitted concentration of half-maximal effect. In short, it runs like this:
as §2

The nature of assay [7]: qHTS RealTime-Glo MT Cell Viability Assay in HEK293 cells - 0 hour (AID 1224880). Note: nearly all actives have a fitted effect of over 45% in size. Note: potency is the fitted concentration of half-maximal effect. In short, it runs like this:
as §1

The nature of assay [8]: A CellTox Green Cytotoxicity Assay to monitor cytotoxicity in HEK293 cells - 32 hour (AID 1224881). Note: nearly all actives have a fitted effect of over 40% in size. Note: potency is the fitted concentration of half-maximal effect. In outline:
(§3)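 Tox21 screen in HEK293: membrane-impermeant cyanine dye fluoresces on binding dead-cell DNA; compound pinned 5 h post-seeding, plates held at 37 C, signal read repeatedly through 40 h.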

Assay [9] is described as follows: A CellTox Green Cytotoxicity Assay to monitor cytotoxicity in HEK293 cells - 24 hour (AID 1224875). Note: nearly all actives have a fitted effect of over 45% in size. Note: potency is the fitted concentration of half-maximal effect. In outline:
as §3

Assay [10] in a line: A CellTox Green Cytotoxicity Assay to monitor cytotoxicity in HepG2 cells - 40 hour (AID 1224879). Note: nearly all actives have a fitted effect of over 40% in size. Note: potency is the fitted concentration of half-maximal effect. In outline: as §2
% is set by controls: 0 for no effect and ±100 for the full control effect.

In the case of `CCCCCCc1ccc(O)cc1O`, the Potency is 19.6 µM (active) and 11 µM (active) in assay [1]; 19.6 µM (active) and 12.3 µM (active) in [3]; “inactive and 43.6 µM (active) and 21.3 µM (active)” in assay [4]; 49.1 µM (active) and 38.9 µM (active) and 21.3 µM (active) in assay [6]; 49.1 µM (active) and 49 µM (active) and inactive in assay [8]. Also, the Potency result in assay [2], in [5] and in assay [7] was “inactive” throughout.

Turning to `CCCCC(CC)C(=O)O` (stereo unspecified), the Potency result in assay [1], in [2], in assay [9], in assay [4], in assay [5] and in assay [6] was “inactive” in each case. Moreover, the Potency entry in [7] and in [8] was “inactive” in each case.

For `O=C(O)c1ccccc1`, the Potency entry in assay [1], in assay [2], in assay [9], in [4], in [5] and in assay [6] was “inactive” in each case. The Potency entry in assay [10], in assay [7] and in assay [8] was “inactive” each time.

As for `CN(C)C(=S)SC(=S)N(C)C`, the Potency is 2.24 µM (active) and 2.75 µM (active) and 6.74 µM (active) in assay [1]; 1.59 µM (active) and 1.23 µM (active) and 6.01 µM (active) in [3]; 3.99 µM (active) and 21.9 µM (active) in [9]; “inactive and 3.89 µM (active)” in assay [4]; 1.55 µM (active) and 3.38 µM (active) in [5]; 3.17 µM (active) and 2.45 µM (active) and 2.39 µM (active) in assay [6]. The Potency in assay [10] was 2.52 µM (active) and 1.38 µM (active) and 2.39 µM (active); in assay [8], 2.52 µM (active) and 8.71 µM (active) and 3.01 µM (active). The Potency entry in assay [7] is “inactive”.

On to `Nc1ccc([N+](=O)[O-])cc1O`, for which the Potency entry in assay [1], in assay [2], in assay [9], in assay [4], in assay [5] and in [6] was “inactive” each time. Also, the Potency entry in assay [10], in assay [7] and in [8] was “inactive” throughout.

Turning to `NC(CO)(CO)CO`, the Potency result in [1], in [2], in [9], in [4], in assay [5] and in [6] was “inactive” throughout. For the same compound, the Potency result in [10], in assay [7] and in assay [8] was “inactive” each time.

With `O=C1OC2(c3ccccc31)c1cc(Br)c(O)c(Br)c1Oc1c2cc(Br)c(O)c1Br`, the Potency entry in assay [1], in assay [2] and in [5] was “inactive” each time. In addition, the max response in assay [3] is -26.3% (inactive) and -6.61% (inactive). Besides, the Potency in assay [9] is 4.43 µM (active) and 7.11 µM (active) and 9.52 µM (active); in assay [4] it was 4.97 µM (active) and 14.2 µM (active) and 23.9 µM (active); in assay [6], 4.97 µM (active) and 12.7 µM (active) and 23.9 µM (active); in assay [7], 9.92 µM (active) and 17.9 µM (active) and 23.9 µM (active); in [8], 4.97 µM (active) and 7.11 µM (active) and 21.3 µM (active).

With `CC(=O)Nc1c(I)c(NC(C)=O)c(I)c(C(=O)O)c1I`, the Potency entry in assay [1], in assay [2], in assay [9], in assay [4], in assay [5] and in assay [6] was “inactive” each time. Besides, the Potency result in [7] and in assay [8] was “inactive” in each case. The max response in assay [3] was 8.14% (inactive) and 7% (inactive) and 2.59% (inactive).

As for `Cc1c(C(=O)O)c(O)cc2c1C(=O)c1c(O)c([C@@H]3O[C@H](CO)[C@@H](O)[C@H](O)[C@H]3O)c(O)c(O)c1C2=O`, the Potency result in [1], in assay [2], in assay [9], in assay [4], in [5] and in assay [6] was “inactive” in each case. Besides, the Potency entry in assay [7] and in assay [8] was “inactive” in each case. Besides, in assay [3], the max response is -10.5% (inactive) and -11.6% (inactive) and 0.861% (inactive).

Turning to `NS(=O)(=O)c1cc2c(cc1Cl)NCNS2(=O)=O`, the Potency entry in [1], in [2], in [9], in [4], in [5] and in [6] was “inactive” in each case. Further, the Potency entry in [7] and in assay [8] was “inactive” each time. Further, the max response in [3] was 0.173% (inactive) and -4.85% (inactive) and 1.86% (inactive).

As for `O=C1NC(=O)C(c2ccccc2)(c2ccccc2)N1`, the Potency entry in [1], in assay [2], in assay [5] and in [7] was “inactive” each time. Also, the max response in assay [3] was -30.3% (inactive) and -21% (inactive). For the same compound, the Potency entry is “inactive and 23.9 µM (active)” in [4]; “inactive and 23.9 µM (active)” in assay [6]; “inactive and 23.9 µM (active)” in assay [10]; “inactive and 19 µM (active)” in [8].

Take `O=c1[nH]cnc2c1ncn2[C@H]1CC[C@@H](CO)O1`: the Potency result in [1], in assay [2], in assay [9], in [4], in assay [5] and in assay [6] was “inactive” in each case. The Potency result in assay [7] and in assay [8] was “inactive” throughout. The max response in assay [3] was 9.2% (inactive) and 0.925% (inactive) and -0.369% (inactive).

`COc1ccc(OC(F)(F)F)cc1CN[C@H]1CCCN[C@H]1c1ccccc1`: the Potency was 49 µM (active) in assay [1]; 43.6 µM (active) in assay [3]; 54.9 µM (active) in assay [4]; 54.9 µM (active) in assay [5]; 49 µM (active) in assay [6]; 49 µM (active) in assay [10].

Consider `COc1cccc(O)c1O`, for which the Potency result in [1], in assay [2], in [9], in [4], in [5] and in assay [6] was “inactive” each time. In addition, the Potency entry in [10], in [7] and in assay [8] was “inactive” in each case.
